Source: PubChem (Broad Institute)
BioA inh-1: M. tuberculosis BioA enzyme inhibitors, primary screen, biochemical, plate reader, single point, HTS; 7,8-diaminopelargonic acid synthase BioA (Mycobacterium tuberculosis); purified M. tuberculosis BioA enzyme; inhibition, % at 9.99 µM; 0.096% of 360,000 active; AID 602481, 2012; in the data active means inhibition above about 40%
Vc quorum ag: inducers of Vibrio cholerae quorum light production without autoinducers, primary screen, BH1578 luxS cqsA deficient, single point; V. cholerae BH1578 lux reporter, luminescence, 6 h; activation, % at 18.7 µM; 0.16% of 350,000 active; in the data active means activation mostly above about 9.7%, no sharp cut-off
FadD28 binding: inhibitors of FadD28 bisubstrate probe binding, primary screen, biochemical, fluorescence polarization, single point | Mycobacterium tuberculosis FadD28 fatty-acid-AMP ligase | 0.22% of 360,000 active | inhibition, % at 12.5 µM | AID 588549, 2011; in the data active means inhibition above about 8.5%, passing the limit was not always enough
TcdB inh: TcdB glycohydrolase inhibitors, primary screen, biochemical, single point, plate reader. AID 652162, 2013. inhibition, % at 9.99 µM. TcdB glycohydrolase enzymatic assay. 0.24% of 350,000 active. Toxin B (Clostridioides difficile), P18177; in the data active means inhibition above about 10%
BioA inh-2: Mtb BioA enzyme inhibitors, dose response, biochemical, plate reader, cherry-pick samples, set 03; purified BioA enzyme; max activity, %; AID 651679, 2012; 310 tested, under 10 active; shares compounds with BioA inh-1;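 further: top concentration of the dilution series was 10 µM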
Target sequence (P9WQ81 whole entry, looked up): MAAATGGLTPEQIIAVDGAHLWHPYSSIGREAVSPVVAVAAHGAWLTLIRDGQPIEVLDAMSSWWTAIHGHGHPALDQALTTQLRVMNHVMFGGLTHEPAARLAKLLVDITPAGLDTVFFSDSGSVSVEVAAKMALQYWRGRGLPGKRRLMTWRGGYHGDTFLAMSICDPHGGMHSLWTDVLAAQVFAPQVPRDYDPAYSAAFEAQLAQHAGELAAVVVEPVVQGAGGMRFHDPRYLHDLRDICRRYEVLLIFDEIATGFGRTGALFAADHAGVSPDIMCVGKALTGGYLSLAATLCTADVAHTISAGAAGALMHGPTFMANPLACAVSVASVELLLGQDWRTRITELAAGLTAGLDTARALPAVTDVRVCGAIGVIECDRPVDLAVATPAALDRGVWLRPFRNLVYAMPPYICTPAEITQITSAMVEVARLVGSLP
HepG2 tox 2: cytotoxicity in HepG2 cells, dose response, cytotoxicity control, cell-based, plate reader, cherry-pick, two tests; max activity, %; AID 651898, 2012; 310 tested, under 10 active; shares compounds with BioA inh-1
3T3 cytotox 5: cytotoxicity in NIH3T3 fibroblasts, dose response, cytotoxicity control, cell-based, plate reader, cherry-pick, two tests; 310 tested, under 10 active; shares compounds with BioA inh-1; activity change, negative = cytotoxicity, % at 26 µM
The depositor's hits bear a star; i = inactive; ? = inconclusive; · = not tested or not shown; [ ] = dose if it differs, or a comment. An excerpt weighted towards active compounds, which were near 0.54% of everything screened. Unless noted, how the calls were made is not given here.

SMILES	BioA inh-1	Vc quorum ag	FadD28 binding	TcdB inh	BioA inh-2	HepG2 tox 2	3T3 cytotox 5
CCCNC(=O)N1CC[C@@H]2[C@H]1c1cc(-c3ccc(OC)cc3)ccc1N(C)[C@H]2CO	·	·	·	4	·	·	·
O=C(NNC(=O)c1ccc(Cl)c(Cl)c1)c1cccnc1	-1	0	-3	1	·	·	·
CC(=O)c1ccc(NC(=O)CN2CCN(CC(=O)Nc3ccc(C(C)=O)cc3)CC2)cc1	0	i	-1	0	·	·	·
C/C=C(/C)C(=O)OC(C)(C)[C@@H]1Cc2c(ccc3ccc(=O)oc23)O1	53*	0	-4	1	4	15	3
O=C(C1CCCCC1)N1CC2(C1)[C@H](c1ccccc1)[C@H](CO)N2C(=O)NC1CCCC1	·	·	·	1	·	·	·
NC(=O)c1ccc(Oc2cccc3cccnc23)c([N+](=O)[O-])c1	42*	i	-3	-1	25	20	7
C#CCSc1nnc(-c2sc(-c3ccccc3)nc2C)n1C	60*	0	-1	·	-3	-14	3
CCC(=O)c1ccc2c(c1)OCCO2	·	-1	-1	-1	·	·	·
O=C(CN1CCOCC1)N1CCCCN2[C@H](CO)[C@H](c3ccc(C#Cc4ccccc4F)cc3)[C@@H]2C1	0	·	·	1	·	·	·
CCCOC(=O)c1cccc(NC(=O)c2cccnc2)c1	43*	-2	-2	·	-8	7	-3
C[C@H](CO)N1C[C@H](C)[C@@H](CN(C)CC2CC2)OCCCC[C@H](C)Oc2ccc(NC(=O)c3ccncc3)cc2C1=O	0	·	·	-2	·	·	·
O=C(C1CCOCC1)N1CC[C@@H]2[C@H]1c1cc(Br)ccc1N[C@@H]2CO	74*	·	·	2	2	i	0
CCN(CC)c1ccc2cc(C(=O)c3cccs3)c(=O)oc2c1	91*	·	1	1	-7	49	-9
COc1ccc(NC2c3ccccc3C(=O)N2c2cccnc2)cc1Cl (configuration not stated)	51*	0	-4	0	-7	-16	-3
Cc1nc2cc(C(=O)O)ccc2n1-c1ccc(F)cc1F	3	-1	1	·	·	·	·
CN1c2ccc(-c3ccccc3)cc2[C@H]2[C@H](CCN2C(=O)c2ccccc2F)[C@H]1CO	46*	·	·	1	-5	i	-9[23.5 µM]
CC(/C=C1\SC(=S)N(NS(=O)(=O)c2ccccc2)C1=O)=C\c1ccccc1	2	0	?	0	·	·	·
CCCN1[C@@H]2c3ccc(-c4ccncc4)c(=O)n3C[C@@H]2[C@@H](CO)[C@@H]1C(=O)OC	·	·	·	-1	·	·	·
O=C(Nc1ccc(NS(=O)(=O)c2ccccc2)cc1)c1cccnc1	52*	0	4	1	9	-9	-3
COc1ccc(C(=O)N2C[C@@H]3[C@H](c4ccccc42)[C@H](CO)N3Cc2ccccc2)cc1	0	·	·	-1	·	·	·
CCCc1cc2c(=O)c(-c3cscn3)c(C(=O)OCC)oc2cc1O	0	0	-2	2	·	·	·
O=C(Nc1cccnc1)c1ccc(Oc2ccccc2)cc1	69*	0	-3	·	-9	-8	6
COc1cc(OC)c(C(=O)Nc2cccnc2)cc1OC	85*	-1	-1	2	4	-7	-3
Nn1c(SC/C=C/c2ccccc2)nnc1-c1cccnc1	109*	i	-1	·	4	-11	12
Cc1cnc(C(=O)NC2CC(C)(C)Cc3c2cnn3-c2cccc(F)c2)cn1 (configuration not stated)	63*	-1	0	1	-4	20	3
SMILES	BioA inh-1	Vc quorum ag	FadD28 binding	TcdB inh	BioA inh-2	HepG2 tox 2	3T3 cytotox 5
O=C(Nc1cccc(F)c1)N[C@@H]1CC[C@H](CCNS(=O)(=O)c2cccc(Cl)c2)O[C@@H]1CO	8	·	·	0	·	·	·
Cc1ccc(-n2ncc3c2CC(C)(C)CC3NC(=O)CCc2ccncc2)cc1 (configuration not stated)	4	0	0	1	·	·	·
CCC(=O)N1C[C@H](C)[C@H](OC)CN(C)C(=O)c2ccc(NC(=O)Nc3ccccc3)cc2OC[C@@H]1C	0	·	·	-1	·	·	·
CCC(=O)N1C[C@H](C)[C@H](OC)CN(C)C(=O)c2cc(NC(=O)c3cnccn3)ccc2OC[C@H]1C	7	·	·	1	·	·	·
O=C(C1CCCC1)N1CCCCN2[C@@H](CO)[C@H](c3ccc(C#CC4(O)CCCC4)cc3)[C@@H]2C1	-3	·	·	0	·	·	·
COCCN1C(=O)c2ccc(C(=O)Nc3cccnc3)cc2C1=O	59*	i	-3	-1	-7	-12	3
O=C(NC[C@H]1CC[C@@H]2[C@@H](CN2Cc2cccc(Cl)c2)O1)C1CC1	·	·	·	0	·	·	·
O=C(N[C@H]1CC[C@@H](CCn2cc(-c3cccnc3)nn2)O[C@H]1CO)c1ccccc1F	47*	·	·	0	3	i	2
COC(=O)C1C(=O)C=C(Nc2ccc(F)cc2)CC1c1ccc(OC)cc1 (configuration not stated)	75*	1	-5	·	-6	8	-2
CC(C)CC#Cc1cnc2c(c1)C(=O)N([C@@H](C)CO)C[C@@H](C)[C@@H](CN(C)C(=O)c1cnccn1)O2	-4	·	·	0	·	·	·
CC1CN(C(=O)Nc2ccc3snnc3c2)c2ccccc21 (configuration not stated)	63*	i	-4	3	-7	17	-1
Cn1nnc2cc(C(=O)N3CCC(c4ccccc4)C3)ccc21 (configuration not stated)	66*	i	-2	·	-10	-13	-8
C[C@@H]1CCCCO[C@H](CN(C)C)[C@H](C)CN([C@@H](C)CO)C(=O)c2cc(NC(=O)CCCN(C)C)ccc2O1	1	·	·	1	·	·	·
COc1ccc(-c2ccc3c(c2)[C@H]2[C@H](CCN2C(=O)Cc2cccnc2)[C@H](CO)N3C)cc1	43*	·	·	6	5	i	-15
CCc1c(C)nc2ncnn2c1Nc1ccc(C#N)c(Cl)c1	40*	0	0	·	-6	-7	-7
O=C(Cc1ccccc1)N1CC[C@@H]2[C@H](CO)Nc3ccc(Br)cc3[C@@H]21	44*	·	·	0	5	i	-10
CCCCCCCC/C=C\CCCCCCCC(=O)O	·	i	2	0	·	·	·
COC(=O)C1CCN(C(c2ccc(OC)c(OC)c2)c2sc3nc(C)nn3c2O)CC1 (configuration not stated)	45*	0	0	-1	-8	14	-7
Cn1c(=O)[nH]c(=O)c2c1nc(Br)n2Cc1ccc(Cl)cc1	1	i	-3	-4	·	·	·
O=C(Nc1ncc2c(n1)CC(c1ccco1)CC2=O)c1ccccc1 (configuration not stated)	60*	-1	0	·	-9	-14	-7
